This is an account of results in PubChem BioAssay (NCATS).

A number with no mark means an inactive call. Inconclusive results are not listed. Where a call stands in place of a potency, no number is given. Calls of active or inactive are those of the source. Unless noted, calls come from the whole dose curve; as a rule, active = well fitted activation curve with a large enough effect; inconclusive = small, poorly fitted or top-dose-only effect; inactive = flat fitted curve, though single readings scatter.

The nature of the first experiment: Confirmation and Secondary Assay for Modulators of Hemoglobin Beta Chain Splicing at IVS2 654 locus (AID 910).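 Note: HeLa cells stably carrying EGFP split by mutant beta-globin IVS2-654 intron.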 The conditions noted are these: HeLa EGFP-654 splicing reporter, GFP fluorescence, 48 h; series mostly up to 46.1 µM. The essentials:
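HeLa cells stably expressing EGFP interrupted by β-globin IVS2-654 intron, seeded overnight in Opti-MEM/2% FCS, then treated 2 days at 37 °C. Restored splicing read as total peak GFP intensity per well by laser scanning cytometry (488 nm excitation, 500–520 nm emission); 500 nM antisense PNA as control.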
For the compound `COC1=CC(=O)C(O)=C/C1=C\C=C\c1ccccc1`, the Potency entry is “inactive”.
Still for that read-out and setting: the same measure for `CN1CCCC1CCO[C@@](C)(c1ccccc1)c1ccc(Cl)cc1` (some centres not stated): “inactive”; for `CC(=O)c1c(O)c(C)c(O)c2c1OC1=CC(=O)C(C(C)=O)C(=O)C12C` (configuration not stated): “inactive”.
On to `CC(CN(C)C)CN1c2ccccc2Sc2ccccc21` (configuration not stated), for which the Potency entry is “inactive”.
Consider `CCC(C)C(=O)OC1CC(C)C=C2C=CC(C)C(CCC3CC(O)CC(=O)O3)C21` (configuration not stated), for which the Potency result is “inactive”.
Take `O=C(CC(=O)c1ccccc1)c1ccccc1`: the Potency result was “inactive”.
Same read-out and setting: the same measure for `CC1=C2C(=COC(C)C2C)C(=O)C(C(=O)O)=C1O` (configuration not stated): “inactive”.
In the case of `NCC1O[C@@H](O[C@H]2C(O)C(O[C@@H]3C(O[C@H]4OC(CO)C(O)C(O)C4N)C(N)CC(N)[C@H]3O)O[C@@H]2CO)C(N)C(O)C1O` (some centres not stated), the Potency entry was “inactive”.
The same measure, in the same setting: next, `C#CCCCCCCCCCCCc1ccco1`: “inactive”.
On to `CC(=O)OC1CC[C@@]2(C)C3CC(=O)[C@]4(C)C(C(C)=O)=CCC4C3CC[C@H]2C1` (some centres not stated), for which the Potency result was “inactive”.
Regarding `CC(C)=CCCC(C)C1CC[C@@]2(C)C3=C(CC[C@@]12C)C1(C)CCC(O)C(C)(C)C1CC3` (some centres not stated), the Potency result was “inactive”.
`CN1CCCC1c1cccnc1` (configuration not stated): the Potency entry was “inactive”.
The same measure, in the same setting: the same measure for `C#C[C@@]1(O)CCC2C3CCc4cc(O)ccc4C3CC[C@@]21C` (some centres not stated): “inactive”.
Consider `COC(=O)CCC(C)C1CCC2C3C(O)C[C@@H]4CC(O)CC[C@@]4(C)C3CC(O)[C@]12C` (some centres not stated), for which the Potency entry was “inactive”.
As to `CC(C)c1ccc2c(c1)CCC1C(C)(C(N)=O)CCCC21C` (configuration not stated), the Potency entry was “inactive”.
On to `CC(=O)OCC1=C(C(=O)O)N2C(=O)C(NC(=O)Cc3cccs3)C2SC1` (configuration not stated), for which the Potency result was “inactive”.
The same measure, in the same setting: next, `CC1OC(OCC2OC(Oc3c(-c4ccc(O)c(O)c4)oc4cc(O)cc(O)c4c3=O)C(O)C(O)C2O)[C@@H](O)C(O)C1O` (some centres not stated): “inactive”; `CC1(C)OC2CC3C4CCC5=CC(=O)CCC5(C)C4(F)C(O)CC3(C)[C@]2(C(=O)CCl)O1` (some centres not stated): “inactive”.

The nature of the next experiment: Confirmation and Secondary Assay for Modulators of Hemoglobin Beta Chain Splicing at IVS2 705 locus (AID 930).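 Note: HeLa cells stably expressing the EGFP-705 splicing reporter; GFP fluorescence per well restored by corrected splicing of the IVS2-705 intron in EGFP.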 The conditions noted are these: HeLa EGFP-705 splicing reporter, GFP fluorescence, 48 h; series mostly up to 46.1 µM. The essentials:
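HeLa cells stably carrying EGFP interrupted by mutant beta-globin intron 2 (IVS2-705) treated 2 days at 37C with compound; 500 nM antisense PNA as control. Correct splicing read as total peak GFP intensity per well by laser-scanning cytometry.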
On to `COC1=CC(=O)C(O)=C/C1=C\C=C\c1ccccc1`, for which the Potency entry is “inactive”.
On the same count and under the same terms, the same measure for `COC(=O)[C@H]1C(OC)[C@@H](OC(=O)c2cc(OC)c(OC)c(OC)c2)C[C@@H]2CN3CCc4c([nH]c5cc(OC)ccc45)[C@H]3C[C@H]21` (some centres not stated): “inactive”.
Take `CN1CCCC1CCO[C@@](C)(c1ccccc1)c1ccc(Cl)cc1` (some centres not stated): the Potency result was “inactive”.
On to `CC(=O)c1c(O)c(C)c(O)c2c1OC1=CC(=O)C(C(C)=O)C(=O)C12C` (configuration not stated), for which the Potency result is “inactive”.
On to `CC(CN(C)C)CN1c2ccccc2Sc2ccccc21` (configuration not stated), for which the Potency entry is “inactive”.
The same measure, in the same setting: the same measure for `CCC(C)C(=O)OC1CC(C)C=C2C=CC(C)C(CCC3CC(O)CC(=O)O3)C21` (configuration not stated): “inactive”; for `O=C(CC(=O)c1ccccc1)c1ccccc1`: “inactive”.
`CC1=C(C(=O)O)N2C(=O)C(NC(=O)C(N)c3ccccc3)C2SC1` (configuration not stated): the Potency result is “inactive”.
On the same count and under the same terms, the same measure for `CC1=C2C(=COC(C)C2C)C(=O)C(C(=O)O)=C1O` (configuration not stated): “inactive”.
On to `NCC1O[C@@H](O[C@H]2C(O)C(O[C@@H]3C(O[C@H]4OC(CO)C(O)C(O)C4N)C(N)CC(N)[C@H]3O)O[C@@H]2CO)C(N)C(O)C1O` (some centres not stated), for which the Potency result was “inactive”.
Same read-out and setting: next, `C#CCCCCCCCCCCCc1ccco1`: “inactive”.
As for `CC(=O)OC1CC[C@@]2(C)C3CC(=O)[C@]4(C)C(C(C)=O)=CCC4C3CC[C@H]2C1` (some centres not stated), the Potency result is “inactive”.
As for `CC(C)=CCCC(C)C1CC[C@@]2(C)C3=C(CC[C@@]12C)C1(C)CCC(O)C(C)(C)C1CC3` (some centres not stated), the Potency result was “inactive”.
For the compound `CN1CCCC1c1cccnc1` (configuration not stated), the Potency entry is “inactive”.
With `NCCCCC(NC(CCc1ccccc1)C(=O)O)C(=O)N1CCCC1C(=O)O` (configuration not stated), the Potency result is “inactive”.
On the same count and under the same terms, next, `CCC(C)(C)C(=O)OC1CC(C)C=C2C=CC(C)C(CCC3CC(O)CC(=O)O3)C21` (configuration not stated): “inactive”.
For the compound `C#C[C@@]1(O)CCC2C3CCc4cc(O)ccc4C3CC[C@@]21C` (some centres not stated), the Potency entry is “inactive”.
`COC(=O)CCC(C)C1CCC2C3C(O)C[C@@H]4CC(O)CC[C@@]4(C)C3CC(O)[C@]12C` (some centres not stated): the Potency result was “inactive”.
On the same count and under the same terms, next, `CC(C)c1ccc2c(c1)CCC1C(C)(C(N)=O)CCCC21C` (configuration not stated): “inactive”.
Take `CC(=O)OCC1=C(C(=O)O)N2C(=O)C(NC(=O)Cc3cccs3)C2SC1` (configuration not stated): the Potency result is “inactive”.
On to `CC1OC(OCC2OC(Oc3c(-c4ccc(O)c(O)c4)oc4cc(O)cc(O)c4c3=O)C(O)C(O)C2O)[C@@H](O)C(O)C1O` (some centres not stated), for which the Potency entry was “inactive”.
The same measure, in the same setting: next, `CC1(C)OC2CC3C4CCC5=CC(=O)CCC5(C)C4(F)C(O)CC3(C)[C@]2(C(=O)CCl)O1` (some centres not stated): “inactive”.

A short description of another experiment: qHTS Assay for Lipid Storage Modulators (AID 1519; calls by dose curve). To be noted: Drosophila S3 cells, BODIPY lipid droplet/cell ratio, laser cytometry; at 57.5 µM (top of the series); cells loaded with oleic acid. The essentials:
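Cells seeded at 5,000 per well were treated with compounds over a concentration series and loaded with oleic acid (400 uM, as added). Lipid droplet fluorescence (488 nm excitation, 500-530 nm channel) was read by laser-scanning cytometry and normalized to 20 uM Triacsin C.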
With `COC1=CC(=O)C(O)=C/C1=C\C=C\c1ccccc1`, the activity change, negative = inhibition is -23.3%.
Take `COC(=O)[C@H]1C(OC)[C@@H](OC(=O)c2cc(OC)c(OC)c(OC)c2)C[C@@H]2CN3CCc4c([nH]c5cc(OC)ccc45)[C@H]3C[C@H]21` (some centres not stated): the activity change, negative = inhibition was 8.9%.
Turning to `CN1CCCC1CCO[C@@](C)(c1ccccc1)c1ccc(Cl)cc1` (some centres not stated), the activity change, negative = inhibition was -9.48%.
In the case of `CC(=O)c1c(O)c(C)c(O)c2c1OC1=CC(=O)C(C(C)=O)C(=O)C12C` (configuration not stated), the activity change, negative = inhibition was 6.96%.
Consider `CC(CN(C)C)CN1c2ccccc2Sc2ccccc21` (configuration not stated), for which the activity change, negative = inhibition was 6.07%.
Consider `CCC(C)C(=O)OC1CC(C)C=C2C=CC(C)C(CCC3CC(O)CC(=O)O3)C21` (configuration not stated), for which the activity change, negative = inhibition is 5.56%.
As to `O=C(CC(=O)c1ccccc1)c1ccccc1`, the activity change, negative = inhibition is 2.34%.
As for `CC1=C(C(=O)O)N2C(=O)C(NC(=O)C(N)c3ccccc3)C2SC1` (configuration not stated), the activity change, negative = inhibition was 9.95%.
Still for that read-out and setting: next, `CC1=C2C(=COC(C)C2C)C(=O)C(C(=O)O)=C1O` (configuration not stated): 4.18%; `NCC1O[C@@H](O[C@H]2C(O)C(O[C@@H]3C(O[C@H]4OC(CO)C(O)C(O)C4N)C(N)CC(N)[C@H]3O)O[C@@H]2CO)C(N)C(O)C1O` (some centres not stated): 10.8%.
The same measure, in the same setting: next, `C#CCCCCCCCCCCCc1ccco1`: 2.25%.
Same read-out and setting: next, `CC(=O)OC1CC[C@@]2(C)C3CC(=O)[C@]4(C)C(C(C)=O)=CCC4C3CC[C@H]2C1` (some centres not stated): -12.8%; `CC(C)=CCCC(C)C1CC[C@@]2(C)C3=C(CC[C@@]12C)C1(C)CCC(O)C(C)(C)C1CC3` (some centres not stated): 6.04%; `CN1CCCC1c1cccnc1` (configuration not stated): 7.69%.
On to `NCCCCC(NC(CCc1ccccc1)C(=O)O)C(=O)N1CCCC1C(=O)O` (configuration not stated), for which the activity change, negative = inhibition is 8.08%.
Regarding `CCC(C)(C)C(=O)OC1CC(C)C=C2C=CC(C)C(CCC3CC(O)CC(=O)O3)C21` (configuration not stated), the activity change, negative = inhibition is -9%.
With `C#C[C@@]1(O)CCC2C3CCc4cc(O)ccc4C3CC[C@@]21C` (some centres not stated), the activity change, negative = inhibition is 6.48%.
With `COC(=O)CCC(C)C1CCC2C3C(O)C[C@@H]4CC(O)CC[C@@]4(C)C3CC(O)[C@]12C` (some centres not stated), the activity change, negative = inhibition is 2.8%.
Still for that read-out and setting: the same measure for `CC(C)c1ccc2c(c1)CCC1C(C)(C(N)=O)CCCC21C` (configuration not stated): -15.9%.
For `CC(=O)OCC1=C(C(=O)O)N2C(=O)C(NC(=O)Cc3cccs3)C2SC1` (configuration not stated), the activity change, negative = inhibition is 9.08%.
As to `CC1OC(OCC2OC(Oc3c(-c4ccc(O)c(O)c4)oc4cc(O)cc(O)c4c3=O)C(O)C(O)C2O)[C@@H](O)C(O)C1O` (some centres not stated), the activity change, negative = inhibition was 4.3%.
Still for that read-out and setting: the same measure for `CC1(C)OC2CC3C4CCC5=CC(=O)CCC5(C)C4(F)C(O)CC3(C)[C@]2(C(=O)CCl)O1` (some centres not stated): 8%.
